Data on eight compounds can be found in PubChem BioAssay (NCI).

Some test systems named below: HCT-15 colon; HT29 colon; SNB-19 CNS; U251 CNS; PC-3 prostate; SK-MEL-5 melanoma; UACC-62 melanoma; LOX IMVI melanoma; SK-MEL-28 melanoma; SK-MEL-2 melanoma; SN12C renal; UO-31 renal; TK-10 renal; ACHN renal; CAKI-1 renal; A498 renal; CCRF-CEM leukemia; MOLT-4 leukemia; EKVX NSCLC; SNB-75 CNS.
What all share (assay): NCI-60 one-dose screen, 48 h (100 = growth as untreated, 0 = no growth, -100 = all killed)
What all share (conditions): 10 µM unless noted

Where “and” joins values, the source holds several entries; their conditions need not be identical. Equal entries are not always repeated. Compounds without any hit were thinned out: in the full panel of roughly 83,000, 20% have a hit.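 Percent growth is the endpoint: 0 to 100 indicates growth inhibition (40 means 60% inhibition), 0 means no net growth, and negative values indicate cell death.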 A structure can be active in one record and inactive in another. Calls of active or inactive are those of the source. How the source made its calls: active means growth percent below 10; inactive means the rest.

As to `CC(/C=N/N1C(=O)c2ccccc2C1=O)c1ccccc1` (stereo unspecified), the growth with HCT-15 colon was 98.2% (inactive); with HT29 colon, 108% (inactive); with SNB-19 CNS, 95.9% (inactive); in the assay on U251 CNS, 99.5% (inactive); with PC-3 prostate, 102% (inactive); in the assay with SK-MEL-5 melanoma, 99.4% (inactive). Also, the growth is 111% (inactive) in the assay with UACC-62 melanoma; 98.3% (inactive) in the assay with LOX IMVI melanoma; 103% (inactive) with SK-MEL-28 melanoma; 110% (inactive) in the assay on SK-MEL-2 melanoma; 99.6% (inactive) in the assay with SN12C renal; 88.1% (inactive) in the assay on UO-31 renal. Besides, the growth is 113% (inactive) in the assay on TK-10 renal; 97.4% (inactive) with ACHN renal; 83.6% (inactive) with CAKI-1 renal; 98% (inactive) with A498 renal; 110% (inactive) in the assay with CCRF-CEM leukemia; 106% (inactive) in the assay on MOLT-4 leukemia.

`NC(=O)C1CC2C=CC1C2` (stereo unspecified): the growth with HCT-15 colon was 107% (inactive) and 106% (inactive); in the assay on HT29 colon, 107% (inactive) and 114% (inactive); in the assay on SNB-19 CNS it was 92.1% (inactive); in the assay with U251 CNS, 98.7% (inactive) and 99.8% (inactive); in the assay on PC-3 prostate, 100% (inactive) and 98.4% (inactive); in the assay with SK-MEL-5 melanoma, 99.9% (inactive) and 109% (inactive). Besides, the growth in the assay with UACC-62 melanoma was 102% (inactive) and 94.3% (inactive); in the assay with SK-MEL-28 melanoma it was 104% (inactive) and 101% (inactive); in the assay on SK-MEL-2 melanoma, 98.6% (inactive) and 112% (inactive); with EKVX NSCLC, 102% (inactive) and 94.7% (inactive); in the assay with SN12C renal, 103% (inactive) and 99.6% (inactive); in the assay with UO-31 renal it was 100% (inactive) and 86.8% (inactive). Also, the growth is 120% (inactive) and 117% (inactive) in the assay on TK-10 renal; 101% (inactive) and 95.3% (inactive) with ACHN renal; 76.1% (inactive) and 69.2% (inactive) in the assay on CAKI-1 renal; 112% (inactive) and 89.4% (inactive) in the assay on A498 renal; 118% (inactive) and 96.2% (inactive) in the assay with CCRF-CEM leukemia; 103% (inactive) and 102% (inactive) in the assay with MOLT-4 leukemia.

As to `COc1ccc2c(=O)cc(-c3ccccc3)[nH]c2c1`, the growth was 22.6% (inactive) and 19.2% (inactive) in the assay with HCT-15 colon; 13.8% (inactive) and 9.61% (active) with SNB-75 CNS; 29.6% (inactive) and 27% (inactive) in the assay on SNB-19 CNS; 12.2% (inactive) and 15.6% (inactive) in the assay with U251 CNS; 18.5% (inactive) and 19.4% (inactive) in the assay on PC-3 prostate; 21.5% (inactive) and 12.7% (inactive) in the assay with SK-MEL-5 melanoma. Besides, the growth with UACC-62 melanoma was 38.4% (inactive) and 20% (inactive); in the assay on LOX IMVI melanoma, 48.3% (inactive) and 49% (inactive); with SK-MEL-28 melanoma, 39.3% (inactive) and 70.8% (inactive); in the assay with SK-MEL-2 melanoma it was 31.4% (inactive) and -8.1% (active); with EKVX NSCLC, 48.9% (inactive) and 18.9% (inactive); in the assay on SN12C renal, 45.7% (inactive) and 42.7% (inactive). For the same compound, the growth with UO-31 renal is 41.7% (inactive) and 8.7% (active); with TK-10 renal, 48.4% (inactive) and 63.7% (inactive); in the assay with ACHN renal, 54.4% (inactive) and 51.9% (inactive); with CAKI-1 renal it was 24.6% (inactive); in the assay on A498 renal it was 50.7% (inactive); in the assay on CCRF-CEM leukemia, 14% (inactive) and 12.2% (inactive). Moreover, the growth in the assay with MOLT-4 leukemia is 26.9% (inactive) and 6.72% (active).

For `CN1CCN(CCC=C2c3ccccc3Sc3ccc(S(=O)(=O)N(C)C)cc32)CC1`, the growth was 46.4% (inactive) and 59.2% (inactive) with HCT-15 colon; 4.86% (active) and 4.22% (active) in the assay with HT29 colon; 52.7% (inactive) and 61.6% (inactive) in the assay on PC-3 prostate; 26.4% (inactive) and 69.1% (inactive) in the assay with SK-MEL-5 melanoma; -42.7% (active) with UACC-62 melanoma; 15.9% (inactive) and 40.7% (inactive) in the assay on LOX IMVI melanoma. Further, the growth in the assay with SK-MEL-28 melanoma was -54.1% (active) and -73.3% (active); with SK-MEL-2 melanoma, 68.5% (inactive) and 53.7% (inactive); in the assay on EKVX NSCLC, 80.1% (inactive) and 84.8% (inactive); in the assay on SN12C renal, 56.9% (inactive) and 76.4% (inactive); in the assay on UO-31 renal it was 36.7% (inactive) and 56.9% (inactive); with TK-10 renal, 70.5% (inactive) and 87.2% (inactive). For the same compound, the growth in the assay with ACHN renal was 65.8% (inactive) and 73.1% (inactive); with CAKI-1 renal, 48.5% (inactive) and 94.9% (inactive); in the assay on A498 renal, 73.5% (inactive) and 62.1% (inactive); with CCRF-CEM leukemia it was 54.2% (inactive) and 31.6% (inactive).

On to `CCN(CC)CCNc1ccc(C)c2sc3ccccc3c(=O)c12` (tested in a mixture with another compound), for which the growth with HCT-15 colon was 14.5% (inactive) and 14.2% (inactive); in the assay on HT29 colon it was 1.12% (active) and 10.8% (inactive); with SNB-19 CNS, 41.1% (inactive) and 26.3% (inactive); in the assay with U251 CNS, 18.4% (inactive) and 15.1% (inactive); with PC-3 prostate, 50.4% (inactive) and 35.3% (inactive); with SK-MEL-5 melanoma it was -85.6% (active) and -91.5% (active). Further, the growth in the assay with UACC-62 melanoma was -68.8% (active) and -47.5% (active); with LOX IMVI melanoma, -17% (active) and -40.3% (active); in the assay on SK-MEL-28 melanoma, -3.67% (active) and -6.09% (active); in the assay on SK-MEL-2 melanoma it was 59.2% (inactive) and 86.4% (inactive); in the assay on EKVX NSCLC it was 68.6% (inactive) and 86.6% (inactive); in the assay with SN12C renal it was 35.1% (inactive) and 36.4% (inactive). Moreover, the growth with UO-31 renal was -4.88% (active) and 2.67% (active); in the assay with TK-10 renal, 23.1% (inactive) and 50% (inactive); with ACHN renal, 16.7% (inactive) and 10.4% (inactive); with CAKI-1 renal, 22.4% (inactive) and 29.9% (inactive); in the assay with CCRF-CEM leukemia it was 55.7% (inactive) and 29.3% (inactive); in the assay with MOLT-4 leukemia it was 8.98% (active) and 26.9% (inactive).

Consider `O=C(N/N=C/c1ccc2c(c1)OCO2)c1ccncc1`, for which the growth in the assay with HCT-15 colon was 106% (inactive) and 104% (inactive); in the assay with SNB-75 CNS, 77.9% (inactive) and 98.4% (inactive); in the assay on SNB-19 CNS, 111% (inactive) and 103% (inactive); with U251 CNS, 104% (inactive); in the assay on PC-3 prostate it was 104% (inactive) and 88.5% (inactive); in the assay on SK-MEL-5 melanoma, 105% (inactive). In addition, the growth with UACC-62 melanoma was 91.3% (inactive) and 97.5% (inactive); in the assay on LOX IMVI melanoma, 97.4% (inactive) and 101% (inactive); with SK-MEL-28 melanoma it was 103% (inactive) and 106% (inactive); with SK-MEL-2 melanoma it was 110% (inactive) and 108% (inactive); in the assay on EKVX NSCLC, 104% (inactive) and 101% (inactive); in the assay on SN12C renal, 94.4% (inactive) and 98.4% (inactive). The growth was 82.8% (inactive) and 79.4% (inactive) with UO-31 renal; 91.2% (inactive) and 111% (inactive) in the assay with TK-10 renal; 107% (inactive) and 103% (inactive) with ACHN renal; 97.2% (inactive) and 97.5% (inactive) with CAKI-1 renal; 98% (inactive) and 94% (inactive) in the assay with A498 renal; 113% (inactive) and 101% (inactive) in the assay with CCRF-CEM leukemia. Besides, the growth in the assay on MOLT-4 leukemia was 133% (inactive).

As to `O=C(/C=C/c1ccccn1)c1ccccc1O`, the growth in the assay with HCT-15 colon was 39.4% (inactive) and 62% (inactive); with SNB-75 CNS it was 75% (inactive); in the assay with SNB-19 CNS, 77.3% (inactive) and 81.6% (inactive); in the assay on U251 CNS, 38.3% (inactive) and 68.4% (inactive); in the assay on PC-3 prostate it was 82.8% (inactive); in the assay on SK-MEL-5 melanoma, 75.2% (inactive) and 88.1% (inactive). Also, the growth in the assay on UACC-62 melanoma is 77.5% (inactive) and 81.6% (inactive); with LOX IMVI melanoma, 20.4% (inactive) and 21.7% (inactive); with SK-MEL-28 melanoma, 77.6% (inactive) and 92.6% (inactive); in the assay on SK-MEL-2 melanoma, 104% (inactive) and 100% (inactive); in the assay on EKVX NSCLC it was 76% (inactive) and 88.1% (inactive); in the assay with SN12C renal it was 63.7% (inactive) and 88.1% (inactive). In addition, the growth in the assay on UO-31 renal is -17.5% (active) and 74.7% (inactive); in the assay with TK-10 renal, 84.4% (inactive) and 55.3% (inactive); with ACHN renal, 65.3% (inactive) and 74.2% (inactive); in the assay with CAKI-1 renal it was 34.8% (inactive) and 40% (inactive); in the assay on A498 renal, 110% (inactive); in the assay with CCRF-CEM leukemia, 13.3% (inactive). In addition, in the assay on MOLT-4 leukemia, the growth was 41.5% (inactive).

Regarding `NC(=O)NO`, the growth in the assay on HCT-15 colon was 106% (inactive) and 72.2% (inactive); in the assay on SNB-75 CNS, 91.7% (inactive) and 60.3% (inactive); in the assay with SNB-19 CNS it was 105% (inactive) and 69.6% (inactive); with U251 CNS it was 96.6% (inactive) and 65.5% (inactive); in the assay with PC-3 prostate, 106% (inactive) and 72.6% (inactive); in the assay on SK-MEL-5 melanoma, 106% (inactive) and 80.5% (inactive). Also, the growth in the assay with UACC-62 melanoma is 103% (inactive) and 74.6% (inactive); in the assay with LOX IMVI melanoma, 101% (inactive) and 59% (inactive); with SK-MEL-28 melanoma it was 107% (inactive) and 45.5% (inactive); in the assay with SK-MEL-2 melanoma, 110% (inactive) and 94.1% (inactive); in the assay on EKVX NSCLC, 98.9% (inactive) and 59.5% (inactive); in the assay on SN12C renal it was 104% (inactive) and 71.5% (inactive). The growth in the assay with UO-31 renal is 87.8% (inactive) and 48.8% (inactive); in the assay with TK-10 renal, 113% (inactive) and 85% (inactive); with ACHN renal, 96.9% (inactive) and 67.5% (inactive); with CAKI-1 renal, 83.9% (inactive) and 77.2% (inactive); in the assay on A498 renal, 104% (inactive) and -7.21% (active); in the assay with CCRF-CEM leukemia it was 82.2% (inactive) and 68% (inactive). The growth with MOLT-4 leukemia was 95.9% (inactive) and 75.1% (inactive).
